Results: article PMC7862700, “An all-to-all approach to the identification of sequence-specific readers for epigenetic DNA modifications on cytosine”

Assays:
Assay in all cases: DAPPL (digital affinity profiling via proximity ligation, sequencing); 10 mM Tris-HCl pH 7.5, 50 mM NaCl, 1 mM DTT, 4% glycerol, room temperature, 30 min; GST-TFs on glutathione beads, 16-mer random dsDNA library, 0.1% formaldehyde crosslink after washing; high values mean tight binding
Conditions in all cases: protein: recombinant; tags: N-terminal GST; dsDNA, one strand shown
GABPA = biological target: T1, GABPA (Homo sapiens, UniProt Q06546 1-454)
T1 sequence: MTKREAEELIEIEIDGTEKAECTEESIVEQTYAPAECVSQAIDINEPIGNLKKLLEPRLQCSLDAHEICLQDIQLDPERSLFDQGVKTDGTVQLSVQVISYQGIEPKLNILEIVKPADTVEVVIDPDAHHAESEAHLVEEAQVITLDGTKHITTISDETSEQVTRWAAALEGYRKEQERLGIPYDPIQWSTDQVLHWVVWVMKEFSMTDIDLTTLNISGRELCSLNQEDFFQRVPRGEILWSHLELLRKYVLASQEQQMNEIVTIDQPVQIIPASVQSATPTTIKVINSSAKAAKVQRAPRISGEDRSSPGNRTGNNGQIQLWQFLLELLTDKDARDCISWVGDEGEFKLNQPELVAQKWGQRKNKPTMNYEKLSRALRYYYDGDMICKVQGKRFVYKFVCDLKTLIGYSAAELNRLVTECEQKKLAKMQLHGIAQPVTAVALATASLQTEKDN
Outline: (§1)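 The binding signal reported is, for every hexamer, its read frequency for a factor over its read frequency for the tag-only sample. Reads came from pools of yeast-expressed, GST-fused human transcription factors on glutathione beads, barcoded with DNA and mixed with that sample, which were incubated with 200 nmole of a random double-stranded 16-mer DNA library in Tris/NaCl/DTT/glycerol buffer at room temperature for 30 min. After washing, the pools were crosslinked with 0.1% formaldehyde, proximity-ligated with BsaI/T4 ligase for 1 h at 37 °C, PCR-amplified and sequenced on an Illumina NextSeq500.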

ERG = biological target: T2, ERG (Homo sapiens, UniProt P11308 1-479)
T2 sequence: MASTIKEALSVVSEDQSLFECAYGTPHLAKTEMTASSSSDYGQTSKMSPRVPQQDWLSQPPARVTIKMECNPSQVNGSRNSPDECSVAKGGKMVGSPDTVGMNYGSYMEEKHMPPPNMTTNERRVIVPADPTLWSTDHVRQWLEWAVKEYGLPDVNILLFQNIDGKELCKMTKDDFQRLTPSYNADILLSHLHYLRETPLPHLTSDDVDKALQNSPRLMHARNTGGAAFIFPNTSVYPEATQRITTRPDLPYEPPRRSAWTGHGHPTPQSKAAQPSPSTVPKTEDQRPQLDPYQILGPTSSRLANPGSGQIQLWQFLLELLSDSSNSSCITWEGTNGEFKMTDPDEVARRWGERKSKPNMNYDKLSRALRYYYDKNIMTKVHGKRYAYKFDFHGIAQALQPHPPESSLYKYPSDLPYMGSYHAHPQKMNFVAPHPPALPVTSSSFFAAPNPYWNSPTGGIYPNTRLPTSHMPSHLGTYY
Outline: as §1

ELF1 = ELF1 (Homo sapiens, UniProt P32519 1-619)
Outline: as §1

EHF = biological target: T3, EHF (Homo sapiens, UniProt Q9NZC4 1-300)
T3 sequence: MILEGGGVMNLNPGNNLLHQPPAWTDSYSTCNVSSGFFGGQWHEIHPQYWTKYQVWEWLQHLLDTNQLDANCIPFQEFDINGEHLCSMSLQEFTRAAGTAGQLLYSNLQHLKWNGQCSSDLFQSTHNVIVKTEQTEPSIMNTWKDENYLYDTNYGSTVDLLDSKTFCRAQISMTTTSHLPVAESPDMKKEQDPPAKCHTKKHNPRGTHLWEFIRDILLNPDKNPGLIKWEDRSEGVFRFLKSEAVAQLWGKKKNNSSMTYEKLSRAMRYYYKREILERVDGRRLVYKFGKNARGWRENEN
Outline: as §1

SPIB = SPIB (Homo sapiens, UniProt Q01892 1-262)
Outline: as §1

ETV5 = ETV5 (Homo sapiens, UniProt P41161 1-510)
Outline: as §1

ELK4 = biological target: T4, ELK4 (Homo sapiens, UniProt P28324-2 1-405)
T4 sequence: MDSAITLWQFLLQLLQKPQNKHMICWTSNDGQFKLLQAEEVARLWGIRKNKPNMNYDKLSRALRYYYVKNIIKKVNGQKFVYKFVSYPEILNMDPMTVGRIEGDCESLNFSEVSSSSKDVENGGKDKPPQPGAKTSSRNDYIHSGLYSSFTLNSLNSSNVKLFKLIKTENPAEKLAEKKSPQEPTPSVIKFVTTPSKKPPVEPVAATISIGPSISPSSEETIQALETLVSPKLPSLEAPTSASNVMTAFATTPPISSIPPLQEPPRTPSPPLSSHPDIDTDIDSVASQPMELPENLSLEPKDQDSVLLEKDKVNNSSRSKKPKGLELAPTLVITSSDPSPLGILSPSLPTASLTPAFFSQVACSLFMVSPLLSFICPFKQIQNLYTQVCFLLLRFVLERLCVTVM
Outline: as §1

ETV2 = biological target: T5, ETV2 (Homo sapiens, UniProt O00321 1-342)
T5 sequence: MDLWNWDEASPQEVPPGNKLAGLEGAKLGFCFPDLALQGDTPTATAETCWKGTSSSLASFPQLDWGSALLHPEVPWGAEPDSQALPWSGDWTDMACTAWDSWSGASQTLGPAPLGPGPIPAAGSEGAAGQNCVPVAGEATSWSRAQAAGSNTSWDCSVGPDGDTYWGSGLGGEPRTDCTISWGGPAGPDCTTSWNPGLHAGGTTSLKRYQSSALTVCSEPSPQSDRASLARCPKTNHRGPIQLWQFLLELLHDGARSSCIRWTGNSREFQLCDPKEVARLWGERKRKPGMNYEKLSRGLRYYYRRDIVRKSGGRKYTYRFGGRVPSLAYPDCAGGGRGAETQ
Outline: as §1

ELF3 = biological target: T6, ELF3 (Homo sapiens, UniProt P78545 1-371)
T6 sequence: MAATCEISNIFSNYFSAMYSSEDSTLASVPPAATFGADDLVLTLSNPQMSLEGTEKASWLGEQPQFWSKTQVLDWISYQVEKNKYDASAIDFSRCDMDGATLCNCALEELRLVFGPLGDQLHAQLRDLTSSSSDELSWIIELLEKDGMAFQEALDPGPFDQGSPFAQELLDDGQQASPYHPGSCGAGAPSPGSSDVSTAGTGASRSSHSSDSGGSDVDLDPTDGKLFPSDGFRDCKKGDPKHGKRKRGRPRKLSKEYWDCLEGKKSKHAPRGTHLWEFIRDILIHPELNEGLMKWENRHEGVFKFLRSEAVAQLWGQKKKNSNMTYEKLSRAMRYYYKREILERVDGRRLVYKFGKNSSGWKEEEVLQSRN
Outline: as §1

ETV1 = ETV1 (Homo sapiens, UniProt P50549 1-477)
Outline: as §1

ERF = biological target: T7, ERF (Homo sapiens, UniProt P50548 1-548)
T7 sequence: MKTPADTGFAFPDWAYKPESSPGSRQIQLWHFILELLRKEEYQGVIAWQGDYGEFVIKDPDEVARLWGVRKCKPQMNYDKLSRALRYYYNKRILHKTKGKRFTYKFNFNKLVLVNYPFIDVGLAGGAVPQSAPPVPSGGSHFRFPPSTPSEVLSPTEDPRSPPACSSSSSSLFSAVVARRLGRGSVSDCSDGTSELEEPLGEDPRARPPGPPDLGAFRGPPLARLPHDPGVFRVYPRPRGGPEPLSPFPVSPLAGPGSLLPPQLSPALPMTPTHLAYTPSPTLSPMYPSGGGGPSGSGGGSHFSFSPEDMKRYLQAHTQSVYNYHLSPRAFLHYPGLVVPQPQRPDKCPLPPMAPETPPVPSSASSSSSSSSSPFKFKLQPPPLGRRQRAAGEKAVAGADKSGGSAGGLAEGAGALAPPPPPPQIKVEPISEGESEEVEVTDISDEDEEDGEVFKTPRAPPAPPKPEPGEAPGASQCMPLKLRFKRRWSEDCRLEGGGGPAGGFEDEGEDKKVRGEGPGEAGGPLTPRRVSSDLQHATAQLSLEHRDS
Outline: as §1

ETV3L = biological target: T8, ETV3L (Homo sapiens, UniProt Q6ZN32 1-361)
T8 sequence: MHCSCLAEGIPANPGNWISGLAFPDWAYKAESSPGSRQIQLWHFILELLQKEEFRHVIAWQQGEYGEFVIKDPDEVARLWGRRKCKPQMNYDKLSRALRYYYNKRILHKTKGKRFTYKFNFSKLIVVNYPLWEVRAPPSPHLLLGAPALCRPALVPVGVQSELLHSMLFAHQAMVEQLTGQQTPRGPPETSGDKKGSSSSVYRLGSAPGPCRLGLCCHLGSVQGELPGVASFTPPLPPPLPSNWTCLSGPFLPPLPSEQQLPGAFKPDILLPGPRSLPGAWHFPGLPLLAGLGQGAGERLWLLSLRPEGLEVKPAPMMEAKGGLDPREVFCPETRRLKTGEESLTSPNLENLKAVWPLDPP
Outline: as §1

ETV3 = biological target: T9, ETV3 (Homo sapiens, UniProt P41162-2 1-143)
T9 sequence: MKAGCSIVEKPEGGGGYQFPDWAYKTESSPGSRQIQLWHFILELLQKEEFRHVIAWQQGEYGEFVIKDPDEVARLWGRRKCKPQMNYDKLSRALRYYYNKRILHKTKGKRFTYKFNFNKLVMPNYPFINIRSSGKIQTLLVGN
Outline: as §1

ETV5, sequence (P41161 whole entry): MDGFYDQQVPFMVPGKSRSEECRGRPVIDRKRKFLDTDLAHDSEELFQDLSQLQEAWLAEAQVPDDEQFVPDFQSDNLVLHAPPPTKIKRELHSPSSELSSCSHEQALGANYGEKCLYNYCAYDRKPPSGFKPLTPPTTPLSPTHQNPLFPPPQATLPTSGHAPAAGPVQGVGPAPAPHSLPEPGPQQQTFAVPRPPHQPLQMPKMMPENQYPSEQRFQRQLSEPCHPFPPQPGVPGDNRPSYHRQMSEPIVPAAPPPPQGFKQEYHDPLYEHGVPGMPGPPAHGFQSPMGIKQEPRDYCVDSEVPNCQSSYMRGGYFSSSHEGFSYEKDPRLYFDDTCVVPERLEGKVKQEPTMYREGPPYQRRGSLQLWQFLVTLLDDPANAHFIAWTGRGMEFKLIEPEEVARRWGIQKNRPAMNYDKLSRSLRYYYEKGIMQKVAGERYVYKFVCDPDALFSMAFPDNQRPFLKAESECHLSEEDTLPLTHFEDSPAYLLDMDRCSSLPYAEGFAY
SPIB, sequence (Q01892 whole entry): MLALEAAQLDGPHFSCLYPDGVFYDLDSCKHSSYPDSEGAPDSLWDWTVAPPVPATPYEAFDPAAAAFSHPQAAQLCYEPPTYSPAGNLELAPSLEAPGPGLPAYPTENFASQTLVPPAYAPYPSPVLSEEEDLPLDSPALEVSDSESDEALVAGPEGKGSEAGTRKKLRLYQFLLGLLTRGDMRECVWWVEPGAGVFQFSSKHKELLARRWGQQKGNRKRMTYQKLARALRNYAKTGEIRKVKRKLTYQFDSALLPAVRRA
ELF1, sequence (P32519 whole entry): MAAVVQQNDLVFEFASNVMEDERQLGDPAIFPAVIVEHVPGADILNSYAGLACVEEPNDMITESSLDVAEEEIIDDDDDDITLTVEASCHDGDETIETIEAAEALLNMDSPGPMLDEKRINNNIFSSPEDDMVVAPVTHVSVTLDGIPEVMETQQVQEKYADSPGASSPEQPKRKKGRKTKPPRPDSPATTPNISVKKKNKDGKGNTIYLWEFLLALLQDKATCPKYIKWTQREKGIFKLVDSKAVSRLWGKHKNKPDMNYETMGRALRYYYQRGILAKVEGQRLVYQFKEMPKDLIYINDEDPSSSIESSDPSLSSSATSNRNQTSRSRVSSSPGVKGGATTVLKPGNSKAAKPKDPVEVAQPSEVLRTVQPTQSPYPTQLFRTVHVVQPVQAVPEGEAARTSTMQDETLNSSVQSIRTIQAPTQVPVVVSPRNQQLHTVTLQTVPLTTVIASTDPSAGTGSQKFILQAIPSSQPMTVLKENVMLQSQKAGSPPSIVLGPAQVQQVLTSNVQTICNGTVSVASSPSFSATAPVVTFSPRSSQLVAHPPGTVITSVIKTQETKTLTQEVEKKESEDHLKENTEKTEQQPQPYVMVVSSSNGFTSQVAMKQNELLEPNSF
ETV1, sequence (P50549 whole entry): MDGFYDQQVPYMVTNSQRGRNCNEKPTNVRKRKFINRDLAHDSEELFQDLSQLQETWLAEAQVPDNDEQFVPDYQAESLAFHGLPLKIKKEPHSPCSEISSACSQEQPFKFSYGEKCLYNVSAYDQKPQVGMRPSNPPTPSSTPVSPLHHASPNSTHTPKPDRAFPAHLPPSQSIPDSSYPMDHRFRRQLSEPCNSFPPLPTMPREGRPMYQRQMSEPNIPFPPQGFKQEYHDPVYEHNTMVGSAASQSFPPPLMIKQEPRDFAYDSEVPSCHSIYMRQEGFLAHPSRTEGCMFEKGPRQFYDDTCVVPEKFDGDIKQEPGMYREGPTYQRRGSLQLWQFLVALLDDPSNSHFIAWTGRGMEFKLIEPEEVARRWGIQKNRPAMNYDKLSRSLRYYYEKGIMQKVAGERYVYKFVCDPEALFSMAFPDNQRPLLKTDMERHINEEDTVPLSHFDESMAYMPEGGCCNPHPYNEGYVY

Row | Sequence | binding signal (GABPA) | binding signal (ERG) | binding signal (ELF1) | binding signal (EHF) | binding signal (SPIB) | binding signal (ETV5) | binding signal (ELK4) | binding signal (ETV2) | binding signal (ELF3) | binding signal (ETV1) | binding signal (ERF) | binding signal (ETV3L) | binding signal (ETV3)
1 | TGAAAT | 1.03 fold enrichment (6-mer frequency, TF over GST control) | 1.02 fold enrichment (6-mer frequency, TF over GST control) | 1 fold enrichment (6-mer frequency, TF over GST control) | 1.01 fold enrichment (6-mer frequency, TF over GST control) | 1.01 fold enrichment (6-mer frequency, TF over GST control) | 1.07 fold enrichment (6-mer frequency, TF over GST control) | 1.04 fold enrichment (6-mer frequency, TF over GST control) | 1.04 fold enrichment (6-mer frequency, TF over GST control) | 1.09 fold enrichment (6-mer frequency, TF over GST control) | 1.08 fold enrichment (6-mer frequency, TF over GST control) | 1.01 fold enrichment (6-mer frequency, TF over GST control) | 1.04 fold enrichment (6-mer frequency, TF over GST control) | 1.03 fold enrichment (6-mer frequency, TF over GST control)
2 | GAGCTT | 1.08 fold enrichment (6-mer frequency, TF over GST control) | – | – | – | – | 1.04 fold enrichment (6-mer frequency, TF over GST control) | – | – | 1.04 fold enrichment (6-mer frequency, TF over GST control) | – | – | – | 1.03 fold enrichment (6-mer frequency, TF over GST control)
